Assay results as given in PubChem BioAssay AID1745848 (National Center for Advancing Translational Sciences (NCATS), 2022).
Hit rate of the full screen: of about 2,100 compounds, about 940 (45%) were called active. Inconclusive results (about 48%) are left out. Calls follow the shape of the dose curve; as a rule, active = well fitted inhibition curve with a large enough effect; inconclusive = small, poorly fitted or top-dose-only effect; inactive = no such curve, though single readings can be large or run the other way. The set was probably picked from earlier hits. The list shows a part of the results.

experiment: Confirmatory qHTS for Inhibitors of ATXN expression; conditions: ATXN2-luciferase reporter cells, luminescence, 24 h; series mostly up to 11.5 µM; also: nearly all actives have a fitted effect of over 65% in size
Summary of the method: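 Cells carrying ATXN2-luciferase reporter exposed 24 h at 37 C to compound. Viability then read by CellTiter-Fluor (25 uM GF-AFC, 30 min), followed by SteadyGlo luminescence; medium-only wells set 100% inhibition.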
Potency is read from the fitted curve at half-maximal effect.

SMILES | Potency
O=c1[nH]c(CN2CCN(c3ncccn3)CC2)nc2c(Br)cc(Br)cc12 | 2.82 µM (active)
CC(=O)NC(c1cccc([N+](=O)[O-])c1)c1ccc2cccnc2c1O (stereo unspecified) | 0.562 µM (active)
O=C(CN1C(=O)c2ccccc2S1(=O)=O)c1ccc(Cl)cc1Cl | 0.891 µM (active)
CCCC(NCC(O)COc1ccc(-c2ccccc2)cc1)c1ccccc1 (stereo unspecified) | 25.1 µM (active)
Cc1cc(C)nc(/N=C(\N)Nc2ccc(C(C)C)cc2)n1 | 2.24 µM (active)
COc1cccc(CNc2nc3cc(-c4ccc(C(=O)N5CCN(C)CC5)cc4)sc3c(=O)n2C)c1 | 28.2 µM (active)
COc1ccc(Cc2nnc(N/N=C/c3ccccc3O)[nH]c2=O)cc1OC | 1.58 µM (active)
O=C(N/N=C/c1sc(N2CCOCC2)nc1-c1ccccc1)c1ccccc1O | 28.2 µM (active)
Cc1ccc(C(NC(=O)C2CCN(Cc3ccc(Cl)c(Cl)c3)CC2)c2ccccn2)cc1 (stereo unspecified) | 28.2 µM (active)
Cc1c(N=C2N=C(NC(=O)Nc3ccc(Cl)cc3)c3ccccc32)c(=O)n(-c2ccccc2)n1C | inactive
O=[N+]([O-])c1ccc(O)c(/C=N/Nc2ccccn2)c1 | 0.631 µM (active)
c1cc2c(cc1-c1cnc3n1CCC3)OCCO2 | 12.6 µM (active)
O=C(CCC(=O)Nc1cc(C(F)(F)F)ccc1Cl)N/N=C\c1cc([N+](=O)[O-])ccc1O | 3.16 µM (active)
COc1ccc2nc(C)cc(NCc3cccc(C(F)(F)F)c3)c2c1 | 14.1 µM (active)
COc1cc2[nH]c(=O)n(CCCCCC(=O)N3CC=C(c4ccccc4)CC3)c(=O)c2cc1OC | 3.16 µM (active)
COC1=CC(=O)C=C(OC)C1(O)CC(C)=O | inactive
CCc1cc(C)cc(OCCNC(=O)c2cncc(Br)c2)c1 | 25.1 µM (active)
CC(=O)c1sc(NC(=O)c2cc(-c3ccccc3)nn2-c2ccccc2)nc1C | inactive
NS(=O)(=O)c1ccc(Sc2nc3ccccc3s2)c([N+](=O)[O-])c1 | 2.24 µM (active)
CCn1cc(C(=O)NCc2cccc(F)c2)c(=O)c2cc(F)c(N3CCN(C(=O)c4ccco4)CC3)cc21 | 15.8 µM (active)
Oc1ccc(N2CCN(c3ccnc4cc(Cl)ccc34)CC2)cc1 | 15.8 µM (active)
Cc1ccc(/C=C2\SC(=S)N(CCCC(=O)NC3CCCC3)C2=O)cc1 | 1.41 µM (active)

SMILES | Potency
CC1CCN(Cc2c(C(=O)N/N=C/c3cc(Br)ccc3O)nnn2-c2nonc2N)CC1 | 0.794 µM (active)
CNC(=O)c1sc(N2N=C3/C(=C/c4ccccc4)CCCC3C2c2ccccc2)nc1C (stereo unspecified) | 12.6 µM (active)
O=C1/C(=C/c2ccc([N+](=O)[O-])cc2)C=C(c2ccccc2)N1c1ccc(O)cc1 | 2.51 µM (active)
Cc1ccc(Cc2cnc(N3C(=N)SC(C)C3=O)s2)cc1 (stereo unspecified) | inactive
CCOc1ccccc1C(=O)Nc1ccc2nc(N3CCN(c4ncccn4)CC3)cc(C)c2c1 | 7.94 µM (active)
O=C(CNC(=O)c1cccc(F)c1)N/N=C/c1cc(Br)ccc1OC(=O)/C=C/c1ccco1 | 7.94 µM (active)
COc1ccc(C(NC(=O)c2cccnc2)c2cc(Cl)c3cccnc3c2O)cc1OC (stereo unspecified) | 2.51 µM (active)
Nc1nc(N)c2cc(Sc3ccc4ccccc4c3)ccc2n1 | 28.2 µM (active)
O=C(CCCOc1ccc(Cl)cc1Cl)N/N=C/c1ccccc1O | 2.82 µM (active)
COc1cc(/C=N/Nc2snc(SC)c2C#N)cc(OC)c1OC | 3.16 µM (active)
COc1ccc(-c2cc(CNc3nc(NC(C)C)nc4cc(-c5ccccc5)sc34)on2)cc1 | 11.2 µM (active)
Cc1onc(-c2c(Cl)cccc2Cl)c1C(=O)N/N=C(\N)COc1ccc(Cl)cc1 | 2.51 µM (active)
O=C(N/N=C/c1cc([N+](=O)[O-])ccc1O)c1ccc(COc2ccc3c(c2)CCC3)o1 | 3.55 µM (active)
C=CCNc1oc(-c2ccc(Cl)cc2)nc1C#N | inactive
Cc1ccc(C(=O)N2CCN(c3ccc(NC(=S)NC(=O)c4cccs4)cc3)CC2)cc1 | inactive
CCCCn1c2ccc(F)cc2c2nnc(NN)nc21 | 28.2 µM (active)
CCOC(=O)C(C(C)=O)c1c(Br)c(O)c(O)c2c(C(=O)c3ccc(C)cc3)coc12 (stereo unspecified) | 5.62 µM (active)
C=CCc1cccc(/C=N/NC(=O)CCC(=O)Nc2ccc(C)cc2)c1O | 3.55 µM (active)
COc1ccc(CNCCC(c2ccc(OC(C)C)cc2)c2ccccc2OC)cc1 (stereo unspecified) | 3.16 µM (active)
O=C(Nc1ccccc1C(=O)Nc1nnc(C(F)(F)F)s1)c1ccccc1Cl | 3.55 µM (active)
CO[C@@]12[C@@H]3N[C@@H]3CN1C1=C(C(=O)C(N)=C(C)C1=O)[C@@H]2COC(N)=O | inactive
Cc1ccn2c(Nc3ccccc3)c(-c3ccccn3)nc2c1 | 0.708 µM (active)

SMILES | Potency
COc1cccc(CNc2nc(NCc3ccccc3)nc3ccsc23)c1 | 15.8 µM (active)
CCN1CCN(C2=C(NS(=O)(=O)c3ccc(C)cc3)C(=O)c3ccccc3C2=O)CC1 | 3.16 µM (active)
NC(N)=N/N=C/c1ccc2cccc(OCc3ccccc3)c2n1 | 10 µM (active)
O=c1cc(-c2c(F)c(F)c(F)c(F)c2F)oc2ccccc12 | 3.55 µM (active)
COc1ccccc1-c1cc2nc(-c3ccccc3)cc(N3CCN(C(=O)c4ccoc4)CC3)n2n1 | 12.6 µM (active)
Cc1cc(C2=NNC(=NC3CC3)SC2)c(C)n1-c1ccccc1F | 0.126 µM (active)
COC(=O)c1ccccc1COc1cccn2c(N(C)Cc3cccs3)c(C)nc12 | 28.2 µM (active)
Cc1ccc2nc(NC(=O)CSCC(=O)OCC(=O)c3ccc(Br)cc3)sc2c1 | 3.55 µM (active)
CCCC(=O)Nc1c(C(=O)OCC)[nH]c2ccccc12 | inactive
CCCC(=O)NC(c1ccc(OC)c(OC)c1)c1cc(Cl)c2cccnc2c1O (stereo unspecified) | 2.51 µM (active)
N#CCc1nc2ccccc2c(=O)[nH]1 | inactive
CC(=O)NC(c1ccc(C)cc1)c1cc(Cl)c2cccnc2c1O (stereo unspecified) | 2.51 µM (active)
COc1ccc(/C=C2\SC(=S)N(CCCC(=O)NNC(=O)c3ccccc3O)C2=O)cc1 | 3.98 µM (active)
Cc1ccc(C(=O)NC(C)CCc2ccccc2)cc1S(=O)(=O)N1CCOCC1 (stereo unspecified) | 15.8 µM (active)
O=C(NCC1CC1)c1ccc2c(c1)S(=O)(=O)c1cc(Cl)ccc1C2=O | inactive
O=C(N/N=C/c1cc(Br)ccc1O)c1ccncc1 | 0.794 µM (active)
CC(=O)NC(c1ccc(C(C)C)cc1)c1ccc2cccnc2c1O (stereo unspecified) | 0.631 µM (active)
COc1cc(/C=C/c2ccc3cccc(O)c3n2)cc(OC)c1OC | inactive
O=[N+]([O-])c1ccc(O)c(/C=N\N=C2c3ccccc3-c3ccccc32)c1 | 3.98 µM (active)
CC1(C(=O)NC2CCN(Cc3ccccc3)CC2)CCN1Cc1ccc2ccccc2c1 (stereo unspecified) | 2.51 µM (active)
O=C(N/N=C\c1cc(Br)ccc1O)c1ccc(S(=O)(=O)N2CCCCC2)cc1 | 0.794 µM (active)
CC(C)(C)c1ccc(CC(=O)N2CCC2(C)C(=O)Nc2cnc3ccccc3c2)cc1 (stereo unspecified) | inactive

SMILES | Potency
CC1=NN(c2nc3ccccc3[nH]2)C(=O)C1Cc1ccccc1 (stereo unspecified) | 2 µM (active)
CCC(=O)NC(c1ccc(OC)cc1)c1cc(Cl)c2cccnc2c1O (stereo unspecified) | 3.16 µM (active)
CC(C)(C)c1ccc(Oc2ccc(N)cn2)cc1 | 3.16 µM (active)
COC(=O)c1ccccc1S(=O)(=O)NNC(=O)Nc1ccccc1 | inactive
CCN1C(=O)/C(=C/c2nc3ccccc3c(=O)n2-c2ccccc2)c2ccccc21 | 25.1 µM (active)
NC(=O)N/N=C/c1c(O)ccc2oc3c(c12)CCCC3 | 14.1 µM (active)
COc1ccc(/C=C2\CN(Cc3ccccc3)C/C(=C\c3ccc(OC)c(O)c3)C2=O)cc1O | 3.98 µM (active)
CCn1c2ccccc2c2cc(NC(=O)COC(=O)c3cc(S(=O)(=O)N4CCCCC4)ccc3Cl)ccc21 | 1.58 µM (active)
COc1ccccc1N1CCN(Cc2ccc(O)c3ncccc23)CC1 | 0.562 µM (active)
CC(=O)N1c2ccc(S(=O)(=O)N3CCC(C(=O)Nc4cccc(C(F)(F)F)c4)CC3)cc2CC1C (stereo unspecified) | 14.1 µM (active)
COc1ccc(/C=C/C(O)=C2/C(=O)N(C)C3(C)CC2c2ccccc2O3)cc1 (stereo unspecified) | 20 µM (active)
O=C(N/N=C/c1ccc([N+](=O)[O-])s1)c1ccccc1 | 12.6 µM (active)
CC(=O)Nc1ccc(Nc2c3ccccc3nc3ccccc23)cc1 | 3.55 µM (active)
CCn1cc(C(=O)NCc2ccccc2)c(=O)c2cc(F)c(N3CCN(C(=O)c4ccco4)CC3)cc21 | 28.2 µM (active)
O=C(NC(=S)N1CCN(c2ccc(F)cc2)CC1)c1cccs1 | inactive
CCCn1ncc(CN2CCC(C(=O)Nc3cccc(-c4cccc(F)c4)c3)CC2)c1C | 28.2 µM (active)
O=C(/C=C/Nc1ccc(S(=O)(=O)Nc2ncccn2)cc1)c1ccc(Cl)c(Cl)c1 | inactive
CC(C)Cn1c(/C=N/Nc2nc3ccccc3[nH]2)nc2ccccc21 | 8.91 µM (active)
COc1ccc(N=Cc2cc3c(cc2O)OC(N)=C(C#N)C3c2ccccc2)cc1 (stereo unspecified) | inactive
Cc1cc(N2CCN(C)CC2)ccc1NC(=O)c1ccc(-c2ccc(Cl)cc2)o1 | 14.1 µM (active)
